Data reported in the supplement of paper PMC11732987, “Enantioselective OTUD7B fragment discovery through chemoproteomics screening and high-throughput optimisation” (Communications Chemistry, 2025).

Assays:
Assay in all cases: log2 ratio of Biotin-Ahx-Ub-VS probe labelling (fragment/DMSO); higher = less target engagement (more negative = stronger competition), active = hit call of the paper (q ≤ 0.05, log2 ratio ≤ -1)
Settings in all cases: compound concentration: 200 uM; treatment time: 3 h
USP34 = USP34 (UniProt Q70CQ2)
Chain of USP34 (Q70CQ2 whole entry, the tested form may be a part): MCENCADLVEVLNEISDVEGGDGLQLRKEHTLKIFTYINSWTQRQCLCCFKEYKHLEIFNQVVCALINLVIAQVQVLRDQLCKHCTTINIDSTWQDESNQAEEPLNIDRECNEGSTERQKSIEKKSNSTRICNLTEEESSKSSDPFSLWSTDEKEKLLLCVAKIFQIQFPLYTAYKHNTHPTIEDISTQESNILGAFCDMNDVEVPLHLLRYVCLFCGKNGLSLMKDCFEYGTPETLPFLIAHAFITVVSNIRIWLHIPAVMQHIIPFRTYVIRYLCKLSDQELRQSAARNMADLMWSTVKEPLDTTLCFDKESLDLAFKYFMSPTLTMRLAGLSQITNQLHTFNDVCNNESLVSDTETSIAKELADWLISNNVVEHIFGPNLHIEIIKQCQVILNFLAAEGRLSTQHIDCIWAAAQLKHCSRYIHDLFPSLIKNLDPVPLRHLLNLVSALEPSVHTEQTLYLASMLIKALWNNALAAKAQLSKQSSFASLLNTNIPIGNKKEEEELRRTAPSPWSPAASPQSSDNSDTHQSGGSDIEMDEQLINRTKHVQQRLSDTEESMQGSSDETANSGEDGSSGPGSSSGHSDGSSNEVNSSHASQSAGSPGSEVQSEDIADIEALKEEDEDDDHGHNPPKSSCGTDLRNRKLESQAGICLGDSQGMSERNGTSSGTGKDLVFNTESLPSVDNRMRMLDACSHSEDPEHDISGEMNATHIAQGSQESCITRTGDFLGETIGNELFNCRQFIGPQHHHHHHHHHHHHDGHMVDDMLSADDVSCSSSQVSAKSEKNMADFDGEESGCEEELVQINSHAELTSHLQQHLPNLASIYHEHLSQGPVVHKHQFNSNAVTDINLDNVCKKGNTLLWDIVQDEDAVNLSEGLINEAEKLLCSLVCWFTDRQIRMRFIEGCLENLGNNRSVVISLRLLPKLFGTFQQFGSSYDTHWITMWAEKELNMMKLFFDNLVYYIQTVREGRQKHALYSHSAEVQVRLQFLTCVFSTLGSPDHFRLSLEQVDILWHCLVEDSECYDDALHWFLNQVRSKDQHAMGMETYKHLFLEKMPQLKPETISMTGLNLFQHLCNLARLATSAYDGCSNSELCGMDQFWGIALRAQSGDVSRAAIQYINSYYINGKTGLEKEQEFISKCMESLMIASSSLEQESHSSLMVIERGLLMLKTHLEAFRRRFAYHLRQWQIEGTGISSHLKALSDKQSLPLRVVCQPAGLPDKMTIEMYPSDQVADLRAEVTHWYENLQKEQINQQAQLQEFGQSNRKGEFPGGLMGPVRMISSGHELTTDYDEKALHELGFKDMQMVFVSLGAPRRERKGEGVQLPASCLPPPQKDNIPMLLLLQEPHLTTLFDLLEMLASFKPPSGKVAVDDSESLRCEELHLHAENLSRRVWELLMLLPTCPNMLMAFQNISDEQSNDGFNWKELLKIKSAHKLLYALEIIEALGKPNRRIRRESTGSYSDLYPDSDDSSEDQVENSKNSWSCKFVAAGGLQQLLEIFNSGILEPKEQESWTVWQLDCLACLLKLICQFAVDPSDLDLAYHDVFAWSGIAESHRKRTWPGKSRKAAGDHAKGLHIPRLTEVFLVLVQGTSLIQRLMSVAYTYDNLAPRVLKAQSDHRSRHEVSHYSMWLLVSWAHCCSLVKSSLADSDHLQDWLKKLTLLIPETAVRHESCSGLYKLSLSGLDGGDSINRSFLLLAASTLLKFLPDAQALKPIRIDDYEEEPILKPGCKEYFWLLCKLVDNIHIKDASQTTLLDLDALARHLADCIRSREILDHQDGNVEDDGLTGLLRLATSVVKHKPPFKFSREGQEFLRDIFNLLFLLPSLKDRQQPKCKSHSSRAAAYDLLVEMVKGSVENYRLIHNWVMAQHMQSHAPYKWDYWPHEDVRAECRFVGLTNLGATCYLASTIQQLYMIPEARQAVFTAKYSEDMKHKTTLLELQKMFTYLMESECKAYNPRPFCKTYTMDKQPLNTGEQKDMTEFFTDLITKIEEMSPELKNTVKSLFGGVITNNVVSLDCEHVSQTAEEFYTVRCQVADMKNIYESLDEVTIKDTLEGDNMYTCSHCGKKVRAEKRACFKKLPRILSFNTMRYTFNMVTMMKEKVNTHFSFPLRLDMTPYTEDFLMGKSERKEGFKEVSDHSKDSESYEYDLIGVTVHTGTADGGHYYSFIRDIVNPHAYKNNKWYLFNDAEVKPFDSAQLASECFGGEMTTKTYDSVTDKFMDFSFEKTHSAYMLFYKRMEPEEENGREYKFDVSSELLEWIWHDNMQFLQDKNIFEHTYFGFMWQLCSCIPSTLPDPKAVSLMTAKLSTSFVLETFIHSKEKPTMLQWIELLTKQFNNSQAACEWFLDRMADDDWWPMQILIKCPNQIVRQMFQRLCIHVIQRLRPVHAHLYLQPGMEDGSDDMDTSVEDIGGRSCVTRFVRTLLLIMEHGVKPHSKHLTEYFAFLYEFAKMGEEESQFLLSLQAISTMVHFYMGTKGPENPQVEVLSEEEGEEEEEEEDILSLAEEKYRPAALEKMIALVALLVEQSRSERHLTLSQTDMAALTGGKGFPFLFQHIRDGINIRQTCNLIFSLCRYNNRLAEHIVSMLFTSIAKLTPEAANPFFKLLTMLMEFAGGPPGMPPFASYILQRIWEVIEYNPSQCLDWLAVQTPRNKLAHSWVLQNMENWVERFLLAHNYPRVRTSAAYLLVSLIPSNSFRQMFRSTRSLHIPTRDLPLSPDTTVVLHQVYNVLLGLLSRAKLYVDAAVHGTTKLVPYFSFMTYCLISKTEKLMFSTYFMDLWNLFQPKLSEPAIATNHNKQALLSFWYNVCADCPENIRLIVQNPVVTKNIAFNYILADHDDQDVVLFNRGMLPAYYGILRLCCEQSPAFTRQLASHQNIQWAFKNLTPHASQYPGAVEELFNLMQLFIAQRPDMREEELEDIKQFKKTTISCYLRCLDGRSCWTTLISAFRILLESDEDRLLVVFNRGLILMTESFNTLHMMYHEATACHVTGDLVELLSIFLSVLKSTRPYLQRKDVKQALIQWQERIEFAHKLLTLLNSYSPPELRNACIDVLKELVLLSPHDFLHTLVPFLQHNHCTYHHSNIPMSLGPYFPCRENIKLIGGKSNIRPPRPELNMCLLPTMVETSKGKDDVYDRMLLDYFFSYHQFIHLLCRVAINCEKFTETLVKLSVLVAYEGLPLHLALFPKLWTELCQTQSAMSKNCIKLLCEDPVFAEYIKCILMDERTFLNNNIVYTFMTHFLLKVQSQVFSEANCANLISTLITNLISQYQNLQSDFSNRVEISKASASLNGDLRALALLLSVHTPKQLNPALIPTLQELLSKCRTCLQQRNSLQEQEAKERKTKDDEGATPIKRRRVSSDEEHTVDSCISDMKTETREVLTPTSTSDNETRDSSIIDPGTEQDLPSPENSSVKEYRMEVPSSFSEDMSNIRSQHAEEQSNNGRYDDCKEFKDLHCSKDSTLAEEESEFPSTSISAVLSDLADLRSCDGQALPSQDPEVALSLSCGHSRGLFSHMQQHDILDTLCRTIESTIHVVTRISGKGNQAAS
Summary of the method: (§1)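 The table lists average log2 ratios of fragment over vehicle, from an unpaired t-test on global-median-normalised Spectronaut label-free quantities. Proteins with ≥2 unique peptides were used. Samples were HEK293T lysate (495 µg) treated in triplicate with fragment at 200 µM or vehicle for 3 h, then with Biotin-Ahx-Ub-VS (0.5 µM final) for 1 h, with labelled DUBs NeutrAvidin-enriched and run by diaPASEF LC-MS/MS.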

USP36 = target: T1, USP36 (UniProt Q9P275)
T1 sequence (whole entry): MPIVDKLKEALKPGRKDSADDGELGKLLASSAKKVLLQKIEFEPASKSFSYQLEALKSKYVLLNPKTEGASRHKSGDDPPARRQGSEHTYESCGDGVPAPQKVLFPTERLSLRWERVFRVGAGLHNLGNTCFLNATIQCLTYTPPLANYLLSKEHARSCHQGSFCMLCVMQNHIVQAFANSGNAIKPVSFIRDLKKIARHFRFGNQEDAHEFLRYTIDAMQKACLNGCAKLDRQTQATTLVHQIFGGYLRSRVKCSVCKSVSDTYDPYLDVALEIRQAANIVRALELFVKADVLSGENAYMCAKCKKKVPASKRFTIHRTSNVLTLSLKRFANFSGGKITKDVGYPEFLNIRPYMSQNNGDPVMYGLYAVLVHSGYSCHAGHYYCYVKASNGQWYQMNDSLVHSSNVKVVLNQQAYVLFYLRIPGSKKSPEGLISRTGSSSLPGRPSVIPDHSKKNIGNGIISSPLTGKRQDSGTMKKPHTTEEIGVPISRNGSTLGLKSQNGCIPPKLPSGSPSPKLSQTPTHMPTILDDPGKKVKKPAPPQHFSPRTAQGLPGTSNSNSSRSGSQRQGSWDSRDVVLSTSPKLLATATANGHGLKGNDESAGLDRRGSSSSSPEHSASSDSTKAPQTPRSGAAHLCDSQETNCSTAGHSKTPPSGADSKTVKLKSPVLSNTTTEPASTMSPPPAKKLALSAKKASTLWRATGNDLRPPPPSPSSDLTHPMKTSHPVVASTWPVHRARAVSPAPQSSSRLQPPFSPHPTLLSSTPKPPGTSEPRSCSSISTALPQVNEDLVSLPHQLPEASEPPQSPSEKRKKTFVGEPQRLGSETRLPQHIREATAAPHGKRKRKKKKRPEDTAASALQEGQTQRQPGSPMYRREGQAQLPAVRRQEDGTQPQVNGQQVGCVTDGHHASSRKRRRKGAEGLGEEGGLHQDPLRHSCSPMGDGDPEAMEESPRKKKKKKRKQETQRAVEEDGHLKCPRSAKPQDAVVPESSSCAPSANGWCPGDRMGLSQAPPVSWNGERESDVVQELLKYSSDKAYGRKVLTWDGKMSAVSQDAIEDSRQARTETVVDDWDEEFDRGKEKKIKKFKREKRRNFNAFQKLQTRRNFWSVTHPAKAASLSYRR
Summary of the method: as §1

USP38 = target: T2, USP38 (UniProt Q8NB14)
T2 sequence (whole entry): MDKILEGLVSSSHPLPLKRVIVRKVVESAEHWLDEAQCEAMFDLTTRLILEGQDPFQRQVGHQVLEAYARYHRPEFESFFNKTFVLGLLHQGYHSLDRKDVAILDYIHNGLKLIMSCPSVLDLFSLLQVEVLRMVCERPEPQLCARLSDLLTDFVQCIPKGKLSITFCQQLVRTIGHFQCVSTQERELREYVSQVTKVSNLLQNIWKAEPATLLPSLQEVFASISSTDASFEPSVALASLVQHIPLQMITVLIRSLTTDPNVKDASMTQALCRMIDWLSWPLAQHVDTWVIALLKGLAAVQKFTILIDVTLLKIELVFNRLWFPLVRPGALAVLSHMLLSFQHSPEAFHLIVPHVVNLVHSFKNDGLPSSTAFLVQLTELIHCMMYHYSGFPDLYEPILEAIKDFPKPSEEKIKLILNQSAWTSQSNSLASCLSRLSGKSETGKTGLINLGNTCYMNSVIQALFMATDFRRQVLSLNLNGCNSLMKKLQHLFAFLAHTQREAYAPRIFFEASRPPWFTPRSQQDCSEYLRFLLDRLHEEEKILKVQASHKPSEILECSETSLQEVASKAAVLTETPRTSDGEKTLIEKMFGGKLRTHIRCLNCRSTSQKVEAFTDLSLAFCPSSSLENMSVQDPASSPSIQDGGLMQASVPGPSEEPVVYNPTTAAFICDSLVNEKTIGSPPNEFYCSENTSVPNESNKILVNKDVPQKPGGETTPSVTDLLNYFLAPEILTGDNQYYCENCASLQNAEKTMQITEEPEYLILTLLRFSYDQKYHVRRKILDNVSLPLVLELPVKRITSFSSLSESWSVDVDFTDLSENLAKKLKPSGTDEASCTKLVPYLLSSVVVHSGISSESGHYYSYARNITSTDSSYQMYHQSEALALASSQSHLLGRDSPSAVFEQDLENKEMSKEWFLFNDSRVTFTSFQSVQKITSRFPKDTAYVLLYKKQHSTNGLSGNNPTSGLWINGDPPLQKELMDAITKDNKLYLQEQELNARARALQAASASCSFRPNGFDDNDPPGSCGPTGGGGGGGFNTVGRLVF
Summary of the method: as §1

USP39 = target: T3, USP39 (UniProt Q53GS9)
T3 sequence (whole entry): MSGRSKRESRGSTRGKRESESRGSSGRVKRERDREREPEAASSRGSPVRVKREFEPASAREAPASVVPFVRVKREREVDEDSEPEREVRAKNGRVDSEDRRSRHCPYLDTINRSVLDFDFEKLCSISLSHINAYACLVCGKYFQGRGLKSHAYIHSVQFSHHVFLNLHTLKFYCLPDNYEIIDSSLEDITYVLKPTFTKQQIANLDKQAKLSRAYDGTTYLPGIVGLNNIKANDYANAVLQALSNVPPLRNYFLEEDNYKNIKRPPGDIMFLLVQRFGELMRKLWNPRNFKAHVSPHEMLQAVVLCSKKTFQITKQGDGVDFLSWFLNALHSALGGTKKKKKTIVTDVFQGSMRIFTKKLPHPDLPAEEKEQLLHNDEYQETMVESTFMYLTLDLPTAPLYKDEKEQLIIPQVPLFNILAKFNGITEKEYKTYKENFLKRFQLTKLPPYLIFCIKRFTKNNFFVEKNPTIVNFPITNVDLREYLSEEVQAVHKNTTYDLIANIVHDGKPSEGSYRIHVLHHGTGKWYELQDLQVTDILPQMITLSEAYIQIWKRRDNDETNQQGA
Summary of the method: as §1

USP4 = target: T4, USP4 (UniProt Q13107)
T4 sequence (whole entry): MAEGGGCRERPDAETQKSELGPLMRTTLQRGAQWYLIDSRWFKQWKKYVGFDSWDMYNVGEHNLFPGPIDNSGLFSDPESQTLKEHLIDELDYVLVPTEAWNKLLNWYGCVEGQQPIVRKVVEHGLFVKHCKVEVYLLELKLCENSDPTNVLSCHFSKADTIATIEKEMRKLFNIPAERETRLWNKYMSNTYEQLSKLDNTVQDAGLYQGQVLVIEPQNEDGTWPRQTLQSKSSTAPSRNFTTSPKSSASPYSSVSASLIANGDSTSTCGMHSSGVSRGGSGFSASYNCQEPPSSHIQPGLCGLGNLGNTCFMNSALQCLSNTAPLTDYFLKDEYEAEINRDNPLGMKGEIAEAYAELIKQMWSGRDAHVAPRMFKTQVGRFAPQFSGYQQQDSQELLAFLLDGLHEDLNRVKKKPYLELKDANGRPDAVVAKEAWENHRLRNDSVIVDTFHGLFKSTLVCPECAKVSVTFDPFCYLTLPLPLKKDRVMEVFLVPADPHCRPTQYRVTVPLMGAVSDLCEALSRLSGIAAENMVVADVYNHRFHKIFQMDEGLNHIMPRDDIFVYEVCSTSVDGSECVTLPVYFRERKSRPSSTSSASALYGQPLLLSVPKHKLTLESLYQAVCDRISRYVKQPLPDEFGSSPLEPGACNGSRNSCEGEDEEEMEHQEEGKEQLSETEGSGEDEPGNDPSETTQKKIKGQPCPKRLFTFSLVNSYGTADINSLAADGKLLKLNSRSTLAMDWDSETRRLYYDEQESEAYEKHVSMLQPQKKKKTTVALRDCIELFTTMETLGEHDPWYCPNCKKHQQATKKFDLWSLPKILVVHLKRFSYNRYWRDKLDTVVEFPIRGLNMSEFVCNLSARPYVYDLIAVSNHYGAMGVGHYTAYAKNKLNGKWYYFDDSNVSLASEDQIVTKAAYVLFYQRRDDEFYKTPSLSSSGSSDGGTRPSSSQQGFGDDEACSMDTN
Summary of the method: as §1

Measured: log2 ratio of Biotin-Ahx-Ub-VS probe labelling

CNC(=O)C1(NC(=O)CCl)CCCCC1
inactive: USP34 0.0737 | USP36 0.00681 | USP38 0.142 | USP39 0.392 | USP4 0.249
